This passage reports composite z-score results from PubChem BioAssay.

This assay concerns XIP peptide (Xip251-270). Put plainly: compounds binding XIP fragment 251-270 – biochemical, small-molecule microarray, fluorescence 635/667 nm, 0.5 µg/mL protein, primary screen (AID 1183). To be noted: fluorescence 635 nm, higher = more signal.
With `CCN1C(=O)[C@H]2[C@H]3[C@H](O)[C@H](O)CC(=NOC(C)CN4CCCCc5nc(C)c(C)cc54)[C@@H]3CC[C@H]2C1=O` (stereo partly specified), the composite z-score came to 0.196.

`CO[C@H]1COC(=O)[C@H](C)COC(=O)CC=C[C@@H](C)[C@H](OC)COC(=O)CC=C[C@@H]1C`: the composite z-score is -0.0452.

On to `CC(=O)OC[C@H]1O[C@H](CCON=C(C)CCC(=O)OC[C@H]2O[C@H](C#Cc3ccccc3)C=C[C@@H]2Oc2ccc(C)cc2)C=C[C@@H]1OC(C)=O`, for which the composite z-score was determined as 0.0804.

For `CC(=O)C[C@H](O)[C@@H](NC(=O)OC(C)(C)C)C(C)C`, the composite z-score is -0.161.

In the case of `COC(=O)[C@H](C)NC(=O)CCC1CC(OC(=O)NCc2ccc3c(c2)OCO3)CC2(CCCC(COC(=O)NCCOc3ccccc3)O2)O1` (stereo partly specified), the composite z-score amounted to 0.588.

As for `CC1(C)OCC(C(O)C2=CCCCC2=O)CO1` (stereo unspecified), the composite z-score worked out at 0.446.

For the molecule `COC(=O)[C@@H]1CC[C@H](C)[C@@H](c2ccc(C)cc2)N1C(=O)c1ccc(C=NOC(C)CN2CCCCc3nc(C)c(C)cc32)cc1` (stereo partly specified), the composite z-score is 0.51.

Turning to `O=C1[C@H]2[C@H]3[C@H](O)[C@H](O)CC(=NOC[C@@H](O)COCc4ccco4)[C@H]3CC[C@H]2C(=O)N1C1CCCCC1`, the composite z-score was -0.37.

As to `CCCNC(=O)OC[C@H]1O[C@H](CCON=CC[C@@H]2C=C[C@H](OC(C)=O)[C@@H](COC(C)=O)O2)C=C[C@@H]1Oc1ccc(OC)cc1`, the composite z-score came to 0.512.

Turning to `COc1ccc(COC(=O)NN=C2C[C@@H](O)[C@@H](O)[C@@H]3[C@@H]4C(=O)N(c5ccc(F)cc5F)C(=O)[C@@H]4CC[C@@H]23)cc1`, the composite z-score is -0.0386.

As for `CC(C)=NOCc1ccc(-c2cc(-c3ccccc3)no2)cc1`, the composite z-score was -0.0722.

`CO[C@@H]1COC(=O)CC=C[C@@H](C)COC(=O)[C@H](COCc2ccccc2)NC(=O)CC=C[C@H]1C`: the composite z-score was -0.453.

As to `CCOC(=O)[C@H](CC(C)C)NC(=O)CCC1CC(OC(=O)NCc2cccc3ccccc23)CC2(CCCC(COC(=O)NCCN3CCOCC3)O2)O1` (stereo partly specified), the composite z-score came to 0.464.

For the molecule `COCCNC(=O)OCC1CCCC2(CC(OC(=O)NCCc3ccc(F)cc3)CC(CCC(=O)N[C@@H](C)C(=O)OC)O2)O1` (stereo partly specified), the composite z-score amounted to 0.579.

As for `CO[C@@H]1COC(=O)CC=C[C@@H](C)[C@@H]2C=C[C@H](O)[C@@H](COC(=O)[C@H](C)NC(=O)CC=C[C@H]1C)O2`, the composite z-score amounted to 0.437.

Regarding `COc1ccc(O[C@H]2C=C[C@@H](c3ccccc3)O[C@@H]2COC(=O)N2CCCCC2)cc1`, the composite z-score is -0.216.

Consider `COc1ccc(O[C@H]2C=C[C@@H](c3ccccc3)O[C@@H]2CON=C[C@@H](C)[C@H](OCc2ccccc2)C(C)C)cc1`, for which the composite z-score was -0.126.

On to `CC(CCN1CCCCc2nc(C)c(C)cc21)=NOC(C)CN1CCCCc2nc(C)c(C)cc21` (stereo unspecified), for which the composite z-score came out at 0.805.

In the case of `CC=CC1=C(CO)[C@H](O)[C@H]2O[C@H]2[C@H]1O`, the composite z-score is -0.229.

On to `CO[C@H]([C@@H](C)[C@H](OC)c1ccccc1)[C@H](C)[C@@H](OC)[C@H](C)C(C)=O`, for which the composite z-score was -0.694.

For `O=C1[C@H]2[C@H]3[C@H](O)[C@H](O)CC(=NOCc4ccccc4)[C@@H]3CC[C@H]2C(=O)N1C1CCCCC1`, the composite z-score came to 0.0602.

`CO[C@@H]1COC(=O)CCC[C@@H](C)[C@H](OC)COC(=O)[C@H](Cc2ccccc2)NC(=O)CC=C[C@H]1C`: the composite z-score is -0.282.

Consider `COc1ccc(-c2nc3c(c4c2C[C@H](C)OC4)CN(CCC(C)C)CC3)cc1`, for which the composite z-score was 0.653.

As for `CC(=O)O[C@H]1C2=C(C(=O)[C@@H]3O[C@@H]31)[C@H]1C(C)O[C@@H]2[C@@]23C(=O)[C@@H]4O[C@@H]4[C@@H](O)C2=CO[C@H](C)[C@@H]13` (stereo partly specified), the composite z-score is -0.697.

As to `CC(C)=CCCC(C)=CCON=C1[C@H]2CCn3c(=O)n(Cc4cc5c(cc4Cl)OCO5)c(=O)n3[C@H]2[C@H](O)[C@@H]2O[C@H]12`, the composite z-score was 0.208.

For the molecule `c1ccc(C2NCCc3c2[nH]c2ccccc32)cc1` (stereo unspecified), the composite z-score was determined as 0.4.

Consider `Cc1cc2c(nc1C)CCCN2CC(O)CN1CCN(C)CC1` (stereo unspecified), for which the composite z-score is 0.362.

Turning to `COC(=O)[C@H](C)NC(=O)[C@@H](C)CO`, the composite z-score came to 0.332.

Take `C[C@H](c1ccccc1)N1C(=O)[C@H]2[C@H]3[C@H](O)[C@H](O)CC(=O)[C@@H]3CC[C@H]2C1=O`: the composite z-score amounted to 0.771.

Consider `O=C1CCCC=C1C(O)CCOCc1ccccc1` (stereo unspecified), for which the composite z-score stood at 0.0941.

Regarding `O=C1[C@H]2[C@H]3[C@H](O)[C@H](O)CC(=NOC[C@@H](O)COCc4ccco4)[C@@H]3CC[C@H]2C(=O)N1c1ccc(F)cc1F`, the composite z-score was -0.103.

Consider `CCOC(=O)NN=C1C[C@@H](O)[C@@H](O)[C@@H]2[C@@H]3C(=O)N(C[C@@H]4CCCO4)C(=O)[C@@H]3CC[C@@H]12`, for which the composite z-score is -0.0422.

Turning to `C[C@@H]1CCC2C(=O)N(Cc3ccccc3)C[C@@H](O)CN2[C@H]1c1ccc(Br)cc1` (stereo partly specified), the composite z-score worked out at 0.689.

For `COC(=O)[C@H](C)NC(=O)CCC1CC(OC(=O)NCc2cccc3ccccc23)CC2(CCCC(COC(=O)NCCc3ccc(Cl)cc3)O2)O1` (stereo partly specified), the composite z-score turned out to be 0.204.

With `O=C1C[C@@H](O)[C@@H](O)[C@@H]2[C@@H]3C(=O)N(C4CCCCC4)C(=O)[C@@H]3CC[C@H]12`, the composite z-score was determined as 0.349.

As for `CC(C)CON=C1[C@H]2CCn3c(=O)n(-c4ccccc4)c(=O)n3[C@H]2[C@H](O)[C@@H]2O[C@H]12`, the composite z-score was found to be 0.263.
